From PubChem BioAssay AID504834 (National Center for Advancing Translational Sciences (NCATS), 2011) come the findings set out here.

Structures are written as SMILES. Out of some 320,000 compounds screened, about 22,000 (6.9%) were called active. A call without a number means that no potency is given here. Inconclusive results (about 27%) are left out. The sample holds actives, similar compounds and a random draw of the others, so the mix is not that of the screen. A number with no mark means an inactive call. Calls come from the whole dose curve; as a rule, active = well fitted inhibition curve with a large enough effect; inconclusive = small, poorly fitted or top-dose-only effect, or another doubt; inactive = no such curve, though single readings can be large or run the other way.
Potency is the fitted concentration of half-maximal effect.

The assay is described as follows: Primary qHTS for delayed death inhibitors of the malarial parasite plastid, 96 hour incubation. As to conditions: P. falciparum luciferase reporter growth; series mostly up to 28.7 µM. The procedure, abridged: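 Two-generation exposure (96 h) targets delayed-death phenotype. Reporter parasites carrying integrated firefly luciferase, in red cells at 2% hematocrit and 0.05% parasitemia final, kept at 37 C, 5% CO2; luminescence loss indicates inhibition.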
For orientation: In qHTS, concentration-response curves come from the screen itself.
With `O=C(C(=O)N1CCc2ccccc2C1)N1CCc2ccccc2C1`, the Potency result was “inactive”.

For `Cc1cc(-c2n[nH]c(=S)n2/N=C/C(Br)=C/c2ccccc2)n[nH]1`, the Potency result is “inactive”.

In the case of `CCc1nnc(NC(=O)CSc2nnc(Cc3ccccc3)n2-c2ccc(OC)cc2)s1`, the Potency entry is “inactive”.

As to `CC1(C)CCc2nc(SCc3ccccc3)c(C#N)cc2C1`, the Potency is 6.57 µM (active).

Turning to `CC(C)(C)c1ccc(CN2C(=O)CN=C(c3ccccc3)c3ccccc32)cc1`, the Potency is 1.31 µM (active).

For the compound `CCOC(=O)N1CCC(C(N)=O)CC1`, the Potency result is “inactive”.

Turning to `CCn1nccc1C(=O)Nc1ccc(S(=O)(=O)NC23CC4CC(CC(C4)C2)C3)cc1`, the Potency is 6.57 µM (active).

Regarding `COc1ccc(/C=C2\N=C3CCCN3C2=O)cc1`, the Potency result is “inactive”.

Take `Nc1ccc(Cl)c(S(=O)(=O)Nc2ccccc2Cl)c1`: the Potency entry is “inactive”.

Consider `CCN(CC)S(=O)(=O)c1ccc(OC)c(NC(=O)CCc2c(C)noc2C)c1`, for which the Potency result is “inactive”.

Consider `Cc1ccc(CNC(=O)C2CCN(S(=O)(=O)c3ccc4nc5c(c(C(=O)O)c4c3)CC(C)CC5)CC2)cc1` (stereo not drawn), for which the Potency entry is “inactive”.

Turning to `COc1ccc(C2CC(c3cccs3)=NN2c2ccccc2)cc1` (stereo not drawn), the Potency entry is “inactive”.

For `Nc1nonc1-n1nnc(C(=O)N/N=C/C2CCCCC2)c1-c1ccccc1`, the Potency entry was “inactive”.

`CCOC(=O)c1cc(C(=O)Nc2ccc(S(=O)(=O)Nc3ccc(OC)cc3)cc2)nn1C`: the Potency is 11.7 µM (active).

Turning to `COc1c(O)ccc2c1CN1CCc3cc4c(cc3C1C2)OCO4` (stereo not drawn), the Potency was 3.29 µM (active).

In the case of `O=C(/C=C/Nc1ccc(S(=O)(=O)Nc2cnc3ccccc3n2)cc1)c1cccnc1`, the Potency entry was “inactive”.

As to `CCC(=O)c1ccc(OCC(=O)Nc2ccc(N3CCCCC3)cc2)cc1`, the Potency result was “inactive”.

Take `O=C(Cc1ccc(-c2ccccc2)cc1)NC(c1ccccc1)c1ccccc1`: the Potency result was “inactive”.

Consider `C[n+]1ccc(C(=O)NCc2ccccc2)cc1`, for which the Potency result is “inactive”.

In the case of `CCn1c(-c2ccoc2C)n[nH]c1=S`, the Potency result is “inactive”.

In the case of `COC(=O)C1CCN(C(=O)NC2CC(=O)N(c3ccc4c(c3)OCCO4)C2)CC1` (stereo not drawn), the Potency result was “inactive”.

Turning to `CN(C)c1ccc2c(=O)[nH][nH]c(=O)c2c1`, the Potency entry is “inactive”.

As to `COc1ccc(C(=O)NCC(=O)N/N=C/c2cccnc2)cc1`, the Potency result was “inactive”.

Turning to `O=C(N/N=C/c1cccnc1)c1ccc(NC(=O)c2ccc(F)cc2)cc1`, the Potency entry is “inactive”.

For the compound `COCCn1nnnc1C(c1ccccc1Cl)N1CCN(c2ccccc2OC)CC1` (stereo not drawn), the Potency result is “inactive”.

On to `OCC1(CCc2ccccc2)CCN(Cc2ccc3nsnc3c2)CC1`, for which the Potency is 11.7 µM (active).

As to `CCOc1ccc(S(=O)(=O)Nc2ccc(C(=O)NCCCN3CCCC3=O)cc2)cc1`, the Potency result is “inactive”.

With `CN(Cc1ccccc1)C(=O)COc1ccccc1`, the Potency entry was “inactive”.

Take `Cc1ccc(-n2c(C)cc(/C=C(\C#N)C(=O)NCC3CCCO3)c2C)cc1` (stereo not drawn): the Potency was 5.86 µM (active).

Turning to `Cn1c(SCC(=O)Nc2ccc(Cl)cc2)nc(O)cc1=O`, the Potency entry is “inactive”.

On to `CC(NC(=O)CSc1nc2c(cc1C#N)CN(C)CC2)c1ccccc1` (stereo not drawn), for which the Potency entry is “inactive”.

In the case of `O=S(=O)(c1ccc(SCc2ccccc2)nc1)N1CCCCCC1`, the Potency entry was “inactive”.

For the compound `C=CCN1C(=O)C(O)(CC(=O)c2ccc(Cl)cc2)c2ccccc21` (stereo not drawn), the Potency is 14.7 µM (active).

`COc1ccc(NC(=O)CC(NC(C)c2ccccc2)C(=O)O)cc1` (stereo not drawn): the Potency entry is “inactive”.

Regarding `C=CCN1CC(C)/C(=N\O)CC1C` (stereo not drawn), the Potency result is “inactive”.

For the compound `O=S(=O)(Cc1nnnn1-c1ccccc1)c1ccccc1`, the Potency entry was “inactive”.

On to `COc1cc(OC)c(-n2c(C)cc(C=O)c2C)cc1Cl`, for which the Potency is 13.1 µM (active).

For `COC(=O)C1=C(O)/C(=C/c2ccc(OCC(=O)Nc3ccccc3)cc2)N=C1C`, the Potency result was “inactive”.

On to `CSCCC(NC(=O)COc1ccccc1)C(=O)OCCOc1ccc(F)cc1` (stereo not drawn), for which the Potency result was “inactive”.

For the compound `COc1cc(/C=C/C(=O)O)cc(S(=O)(=O)Nc2ccccc2C(=O)NCCc2ccccc2)c1OC`, the Potency entry was “inactive”.

As to `COc1cc(NS(=O)(=O)c2ccc(NC(=O)c3ccc([N+](=O)[O-])cc3)cc2)ncn1`, the Potency entry is “inactive”.

Regarding `CC(C(=O)NC1CCCCC1)N1C(=O)c2cccc3cccc1c23` (stereo not drawn), the Potency result was “inactive”.

`NC(=O)N1CCCC1C(=O)Nc1ccc(Cl)c(Cl)c1` (stereo not drawn): the Potency entry was “inactive”.

For the compound `CN(C)C(CNC(=O)c1cccc(S(=O)(=O)Nc2ccc(Br)cc2)c1)c1ccco1` (stereo not drawn), the Potency result is “inactive”.

As for `COc1cc2c(C(=O)O)c(C)n(C)c2c2ccccc12`, the Potency result was “inactive”.

In the case of `Cc1sc2nc(SCC(N)=O)n(C)c(=O)c2c1C`, the Potency result is “inactive”.

Consider `Cc1ccc(C)c(CN2CCC(CNC(=O)Nc3ccc(C)c(F)c3)CC2)c1`, for which the Potency result is “inactive”.

Regarding `Cc1cc(F)ccc1S(=O)(=O)Nc1ccc(C(=O)N(C)Cc2ccco2)cc1`, the Potency entry is “inactive”.

As to `Cc1nn(-c2ccccc2)c(C)c1NC(=O)COC(=O)c1cc(Cl)ccc1O`, the Potency result is “inactive”.

`COCC1CCCN(C(=O)c2ccc3oc(C(C)C)nc3c2)C1` (stereo not drawn): the Potency entry was “inactive”.

Consider `COc1cccc(NC(=O)N2CCC(NC(=O)C(Cc3cccc(C)c3)NC(C)=O)CC2)c1` (stereo not drawn), for which the Potency result was “inactive”.

With `COc1ccc(NS(=O)(=O)c2cccc3nsnc23)cc1Cl`, the Potency entry was “inactive”.

For the compound `COc1ccccc1N1CC(C(=O)Nc2nnc(SCC(=O)NC(C)C)s2)CC1=O` (stereo not drawn), the Potency result is “inactive”.

As to `CC(C)c1ccc(OCC(O)CN2CCN(c3ccccn3)CC2)cc1` (stereo not drawn), the Potency entry is “inactive”.

In the case of `COc1cccc(N2C(=O)CN(Cc3ccccc3)C2=S)c1`, the Potency is 1.31 µM (active).

With `CC(=O)c1c(C)oc2ccc(NS(=O)(=O)c3ccccc3)cc12`, the Potency entry was “inactive”.

In the case of `COc1cccc(CN2CCNC(=O)C2CC(=O)N(C)CCc2ccccn2)c1` (stereo not drawn), the Potency entry is “inactive”.

With `COc1ccccc1Nc1nc(N)nc(CSC(=S)N2CCOCC2)n1`, the Potency entry was “inactive”.

Turning to `COc1ccc2[nH]c3c(=O)n(Cc4ccco4)cnc3c2c1`, the activity change, negative = inhibition was 6.11% [at 5.75 µM].

For `CC(Oc1ccc(Br)cc1)C(=O)NC1CCCCCC1` (stereo not drawn), the Potency result was “inactive”.

For `C#CC(C)(C)NC(=O)c1cnc(-c2ccccc2)nc1-c1ccccc1`, the Potency entry was “inactive”.

Consider `CCOC(=O)[C@@H]1[C@H]2COc3ccc(Br)cc3[C@H]2N2C(=O)N(c3ccc(Cl)cc3)C(=O)[C@@]12C`, for which the Potency is 11.7 µM (active).

As to `O=C(O)C1CCCN1S(=O)(=O)c1ccc(Br)cc1` (stereo not drawn), the Potency result is “inactive”.

Consider `CCOC(=O)c1oc2ccccc2c1NC(=O)c1cccs1`, for which the Potency result was “inactive”.

In the case of `O=C(NCCc1ccccc1)C1CC1`, the Potency result is “inactive”.

As to `Cc1ccc(S(=O)(=O)CC(=O)Nc2nnc(C)s2)cc1`, the Potency entry is “inactive”.

Take `CN(C)CCNC(=O)c1[nH]nc2c1CCc1ccccc1-2`: the Potency entry is “inactive”.

Turning to `Cc1csc(NC(=O)C2CCN(S(=O)(=O)c3ccccc3)CC2)n1`, the Potency entry is “inactive”.
